JMJD2E inh – inhibitors of human JMJD2E histone demethylase; Potency, µM (doses to about 57.1 µM), without a hit: at the top dose activity change, negative = inhibition, actives largely listed as inhibitors; JMJD2E catalytic domain, FDH-coupled NADH fluorescence (FDH is formaldehyde dehydrogenase); B2RXH2; 230,000 tested, 1.6% active; active means well fitted inhibition curve with a large enough effect, not every such curve was filed as active; inconclusive means small, poorly fitted or top-dose-only effect, or another doubt; inactive means no such curve, though single readings can be large or run the other way;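 further: potency means the concentration at half of the fitted maximal effect; 0% = wells with enzyme and -100% = buffer wells without enzyme; nearly all actives have a fitted effect of over 50% in size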
Target sequence (B2RXH2 1-337 limits assumed): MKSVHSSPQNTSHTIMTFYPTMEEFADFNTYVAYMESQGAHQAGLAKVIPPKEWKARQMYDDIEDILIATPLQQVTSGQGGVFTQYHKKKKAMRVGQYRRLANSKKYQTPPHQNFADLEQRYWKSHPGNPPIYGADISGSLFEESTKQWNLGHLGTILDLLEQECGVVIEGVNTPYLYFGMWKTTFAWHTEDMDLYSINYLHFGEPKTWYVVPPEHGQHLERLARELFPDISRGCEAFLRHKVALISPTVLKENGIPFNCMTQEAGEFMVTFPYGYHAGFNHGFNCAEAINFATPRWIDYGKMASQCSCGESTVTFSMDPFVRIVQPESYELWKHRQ
Lamin A splicing – LMNA splicing modulation. HeLa LMNA splicing GFP/RFP minigene ratio, 48 h. Potency, µM (top dose mostly 46.1 µM), inactives show at the top dose ratio change, negative = inhibition, usual class: inhibitors. 200,000 tested, 0.01% active. AID 1487; active means well fitted inhibition curve with a large enough effect in the signal ratio, with a control signal flat, not every such curve was filed as active; inconclusive means small, poorly fitted or top-dose-only effect, or effect the other way, or a change in a side signal; the % refers to the signal ratio; further: potency means the concentration at half of the fitted maximal effect; on the % scale 0 is the no-effect control and ±100 the full control effect
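Read-out is the ratio of GFP to DsRed2 object intensity, acquired by 488 nm laser-scanning cytometry on HeLa lamin A-EGFP minigene reporter cells. Compound incubation 48 hrs at 37 °C in Opti-MEM with 2% FBS; DMSO 0.5% final.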
CBFb RUNX1 block – blocks binding between human CBF-beta and RUNX1 | Q01196+Q13951 | AlphaScreen CBFb-His/RUNX1-biotin binding, biochemical | Potency, µM (doses to about 59.8 µM), inactives show at the highest dose activity, negative = inhibition, hits mostly inhibitors | 230,000 tested, under 10 active | AID 1477; further: % of control where 0% means no effect
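His-tagged CBF-beta and biotinylated RUNX1 (30 nM each) were premixed 20 min at room temperature, exposed to compound for 15 min, then given nickel-chelate and streptavidin AlphaScreen beads (50 ng each). After 90 min, AlphaScreen signal was read.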
Tau ThT inhib – inhibitors of human tau fibril formation, thioflavin T binding | P10636 | recombinant tau K18 P301L, heparin-induced fibrillization, ThT fluorescence | Potency, µM (titrated, usually from 57.4 µM), inactives show at the highest dose activity, negative = inhibition, actives largely listed as inhibitors | 270,000 tested, 2.1% active | AID 1460; further: potency means the concentration at half of the fitted maximal effect; on the % scale 0 is the no-effect control and ±100 the full control effect; nearly all actives have a fitted effect of over 55% in size
Target sequence (P10636 561-689 P618L limits assumed): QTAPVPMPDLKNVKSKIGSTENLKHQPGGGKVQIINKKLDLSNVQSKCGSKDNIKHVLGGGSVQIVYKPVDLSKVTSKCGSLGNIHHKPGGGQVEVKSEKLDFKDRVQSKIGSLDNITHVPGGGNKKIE
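Aggregation was driven by heparin (20 uM final) acting on recombinant tau […] bearing P301L in 100 mM sodium acetate pH 7; fibrils were detected with Thioflavin T.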
Tau fluor cs – counter-screen for tau fibril formation inhibitors; Potency, µM (titrated, usually from 57.7 µM), without a hit: at the top dose activity change, negative = decrease; 280,000 tested, 0.93% active; tau K18 P301L (four-repeat tau fragment) Alexa594 fluorescence, heparin fibrillization; further: potency means the concentration at half of the fitted maximal effect; on the % scale 0 is the no-effect control and ±100 the full control effect; nearly all actives have a fitted effect of over 55% in size
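Human K18 P301L tau (15 uM unlabeled plus 0.24 uM Alexa 594-labeled, final) in 100 mM sodium acetate pH 7 was mixed with compound and 20 uM heparin and incubated 6 hr at 37 C.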
Tau FP inhib – blocks human tau fibril formation measured by polarization; AID 1468; Potency, µM (top dose mostly 57.7 µM), inactives show at the highest dose activity, negative = inhibition, hits mostly inhibitors; K18 P301L tau heparin fibrillization, Alexa594 FP, 6 h; P10636; 280,000 tested, 0.39% active; further: potency means the concentration at half of the fitted maximal effect; on the % scale 0 is the no-effect control and ±100 the full control effect; nearly all actives have a fitted effect of over 55% in size
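Read-out: fluorescence polarization of Alexa 594-labeled tau (0.24 uM), 555 nm excitation, 632 nm emission. Mixtures held 15 uM unlabeled K18 P301L, compound and 20 uM heparin, pH 7 acetate buffer, incubated 6 hr at 37 C.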
Starred values were filed as active, the others as inactive; ? = inconclusive; . = no result shown; ! = a repeat was not active; [ ] = another dose, or the depositor's remark. Only some compounds are listed: those with a hit (about 3.2% of all), similar ones and a draw of the others. Unless noted, the call rests on the fitted dose curve; in most records, active means well fitted curve in the direction sought with a large enough effect; inconclusive means small, poorly fitted or top-dose-only effect, or another doubt; inactive means no such curve, though single readings can be large; an effect the other way counts as inactive or inconclusive.

SMILES	JMJD2E inh	Lamin A splicing	CBFb RUNX1 block	Tau ThT inhib	Tau fluor cs	Tau FP inhib
COc1ccc(/C=C/C(=O)Nc2ccc(Cl)c(Cl)c2)cc1OC	.	.	.	?	10µM*[quencher]	14µM*
COc1cccc(Nc2ccc(Nc3cccc(OC)c3)nn2)c1	-17%	-15%	-9%	?	13µM*[quencher]	9%
CCOC(=O)Cc1cc(C(=O)Nc2ccc(Br)cc2)sc1-c1ccc(C)cc1	.	.	.	?	-28%	?
CC(C)Cn1c(=O)c2sccc2n2c(CCCC(=O)NCC(C)c3ccccc3)nnc12 (stereo unspecified)	.	.	.	-3%	-10%	-1%
CC(C)CC(=O)Nc1nc2nc(-c3ccccc3)cc(=O)n2[nH]1	.	.	.	-3%	0%	2%
CN(C(=O)c1ccc2c(c1)N(Cc1ccccc1F)C(=O)c1ccccc1S2)C1CCCCC1	.	?	.	-17%	2%	-7%
CCC(C)NC(=O)Cn1ncc2c(C)n(Cc3ccc(F)cc3)c(C)c2c1=O (stereo unspecified)	.	.	.	-6%	-6%	-3%
COc1cccc(NC(=O)Cn2c(=O)n(-c3ccccc3)c(=O)c3ccc(C(=O)NCc4ccc5c(c4)OCO5)cc32)c1	.	.	.	15%	-29%	32µM*
C(=N\Nc1nc2ccccc2[nH]1)/c1ccc2c(c1)OCCO2	-18%	.	?	4µM*	?	12%
COc1cc(Cl)c(NC(=O)c2cc(S(=O)(=O)N3CCCCC3)c[nH]2)c(OC)c1	.	20%[46 µM]	.	-4%	?	14%
CCC1=C/C(=C/N(C)c2ccccc2)C(=O)S1	-8%	-2%	-3%	25µM*	?	?
O=C1CSC(c2ccc(Cl)cc2)N1C1CCCCC1 (stereo unspecified)	4%	16%	3%	-3%	-6%	2%
O=c1cc(N=Nc2ccc(Cl)cc2)[nH]c(=O)[nH]1	?	.	1%	11µM*	?	?
O=C(CN1CCOCC1)N/N=C/c1cc2ccccc2nc1Cl	-23%	-7%	2%	-17%	-6%	-9%
Cc1[nH][nH]c(=O)c1C(c1ccc(-c2ccccc2C(=O)O)o1)c1c(C)[nH][nH]c1=O	23%	.	-29%	11µM*	-8%	?
COc1ccc(-c2coc3c(O)c(OC)ccc3c2=O)cc1	10%	?	.	?	-14%	6%
O=C(NCCN1CCCCC1)c1ccc(Cn2c(SCc3ccccc3)nc3cccnc32)cc1	.	.	.	?	-29%	1%
Cc1ccc(N2C(=O)CS/C2=C(\C(Cl)=C(Cl)Cl)[N+](=O)[O-])cc1	1%	4%	?	25µM*	?	?
CCNc1ccc(N=Nc2c(C)n(C)n(-c3ccccc3)c2=O)cc1	-1%	-2%[46 µM]	14%	16µM*	-11%	3%
C=CCNC(=O)c1ccc([N+](=O)[O-])c(Cl)c1	-3%	.	-2%	6%	3%	8%
COc1cc(/C=C/C(=O)c2cccs2)cc(OC)c1OC	?	.	-2%[21.7 µM]	?	-6%	1%
COC1=C/C(=C/c2c(N)n3c(nc2=O)sc2cc(S(C)(=O)=O)ccc23)C=CC1=O	-14%	.	2%	?	-19%	7%
CCCC(=O)Nc1cc(C(=O)NCc2ccccc2)ccc1S(=O)(=O)c1ccc(Cl)cc1	.	5%[46 µM]	.	?	-25%	-3%
NCC(O)c1ccc(O)c(O)c1 (stereo unspecified)	13µM*	-26%	?	?	-14%	?
C=CCn1c(CNc2ccc(C)cc2)nnc1SCC(=O)N/N=C/c1ccc(O)cc1O	16µM*	?	-23%	?	?	?
SMILES	JMJD2E inh	Lamin A splicing	CBFb RUNX1 block	Tau ThT inhib	Tau fluor cs	Tau FP inhib
COc1ccccc1Nc1nc(-c2sc(NC(=O)c3ccco3)nc2C)cs1	-11%	?	-20%	3.5µM*	?	11%
CS(=O)(=O)c1ccc2c(c1)sc1nc(=O)c(/C=C3/C=CC(=O)C(O)=C3)c(N)n12	3.2µM*	.	.	4µM*	?	-2%
c1cc2[nH]snc2c2nc(C3CC3)nc12	20µM*	?	15%	?	-13%	-12%
CCOc1ccc(C(=O)NC(=S)Nc2ccc(N3CCCCC3)cc2)cc1[N+](=O)[O-]	10%	-2%	?	3.5µM*	?	17%
CCCOc1ccc(C(=O)Nc2cc(-c3nc4cc(C)cc(C)c4o3)ccc2C)cc1	.	.	.	-3%	3%	2%
COC(=O)CCC(=O)OC1(C)C(=O)C=C2C=C(C3CC3)N(C3CCCCC3)C=C2C1=O (stereo unspecified)	16µM*!	10%[9.22 µM]	19%[13.1 µM]	?	-11%[11.6 µM]	?
CC(=O)C1C(=O)c2c(cccc2[N+](=O)[O-])C1=Nc1ccc(S(N)(=O)=O)cc1 (stereo unspecified)	-9%	?	-26%	13µM*	?	?
O=C(O)c1cccc(Cl)n1	1%	.	4%	0%	0%	-2%
COc1ccc2[nH]c3c4c(ccc3c2c1)C(=O)C=CC4=O	?	.	-19%	3.5µM*	2µM*[quencher]	11µM*
CCc1ccc(Nc2cc(C(=O)NCCCN3CCOCC3)c3ccccc3n2)cc1	4%	-6%	3%	?	16µM*[quencher]	?
S=C(c1ccc(-c2ccc(Cl)c(Cl)c2)o1)N1CCOCC1	-7%	6%	?	10µM*	-25%	-3%
CSc1nnc(C)c(/C=C/NOCc2ccc(Cl)cc2)n1	?	.	6%	?	?	4%
COc1cc([N+](=O)[O-])c2ncsc2c1	3%	6%	17%	9%	14%	6%
CC(=O)N1CCc2cc(S(=O)(=O)NC(Cc3ccccc3)C(=O)NCc3ccccc3Cl)ccc21 (stereo unspecified)	.	.	.	-10%	-20%	7%
CSc1nnc(C)c(/C=C/Nc2ccc(C)cc2)n1	-3%	?	0%	5µM*	-23%	2%
COc1ccccc1N1C(=N)S/C(=C\c2ccc(-c3ccccc3C(=O)O)o2)C1=O	-2%	-2%	?	?	-4%	8%
